Screening data from PubChem.
A selection: hits, their analogues and other compounds. The true share with any hit is near 2.3%.
HepG2 tox-1 – kills HepG2 cells in TGF-b inhibitor counter-screen | HepG2 CAGA-GFP viability, ATP luminescence, 18 h | Potency, µM (doses to about 46.1 µM), most hits filed as cytotoxic | hit rate 0.76% among 410,000
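HepG2 CAGA-GFP cells (1000/well, DMEM with 1% FBS) received compound, then TGF-beta at 500 pg/mL final, and were incubated 18 hours at 37 degrees C. Viability was read by CellTiter-Glo luminescence. Media-only wells were set as complete cell-killing and DMSO as no toxicity.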
TGFb inhibitor – blocks TGF-b signaling. HepG2 CAGA-GFP TGF-b/SMAD3 reporter, GFP fluorescence, 18 h; TGF-beta stimulated, 500 pg/mL final. Potency, µM (highest dose often 46.1 µM), hits mostly inhibitors. hit rate 1.2% among 410,000; further: nearly all actives have a fitted effect of over 65% in size
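Per well, imaged GFP fluorescence of HEPG2 CAGA-GFP cells gives the signal; cells get compound, then TGF-beta (500 pg/mL final), 18 h at 37 degrees C; %Activity versus -TGF-beta and +DMSO controls.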
ATXN2 expr inh – inhibitors of ATXN2 expression. HEK-293 ATXN2-luciferase reporter, luminescence, 24 h. Potency, µM (series often up to 57 µM), usual class: inhibitors. hit rate 0.72% among 360,000; further: nearly all actives have a fitted effect of over 55% in size
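qHTS (up to 57 uM final) was run with 24 h compound exposure of reporter cells at 37 °C. Each well was multiplexed: SteadyGlo luminescence measured ATXN2-luciferase expression after a fluorogenic Gly-Phe-AFC viability readout (25 uM final).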
ATXN viability – viability counter-screen for ATXN expression inhibitors | hit rate 0.49% among 400,000 | S2 cells (HEK-293 line with an ATXN2-luciferase reporter) viability, CellTiter-Fluor protease fluorescence, 24 h | Potency, µM (series often up to 56.7 µM), most hits filed as cytotoxic; further: nearly all actives have a fitted effect of over 40% in size
TGFb CAGA inh – confirmation of TGF-b signaling inhibitors in HepG2 reporter cells. shares compounds with TGFb inhibitor. HepG2 CAGA-GFP TGF-b reporter, GFP fluorescence, 18 h; cells stimulated with TGF-beta, 500 pg/mL. Potency, µM (titrated, usually from 46.1 µM), actives largely listed as inhibitors. hit rate 63% among 1,600. AID 720534; further: nearly all actives have a fitted effect of over 65% in size
HepG2 tox-2 – toxic to HepG2 cells in TGF-b counterscreen; hit rate 27% among 1,600; HepG2 CAGA-GFP viability, ATP luminescence, 18 h; cells stimulated with TGF-beta, 500 pg/mL; AID 720535; shares compounds with TGFb inhibitor; Potency, µM (series often up to 46.1 µM), hits mostly inhibitors; further: nearly all actives have a fitted effect of over 70% in size
TGFb CCL64 inh – orthogonal confirmation of TGF-b inhibitors in CCL64 cells; hit rate 41% among 1,600; CCL64 CAGA-GFP reporter, TGF-b stimulated, GFP fluorescence, 18 h; shares compounds with TGFb inhibitor; Potency, µM (titrated, usually from 46.1 µM), usual class: inhibitors; further: nearly all actives have a fitted effect of over 65% in size
COP TGFb inh – blocks TGF-b signaling in HepG2 COP reporter; shares compounds with TGFb inhibitor; HepG2 COP-GFP TGF-b reporter, GFP fluorescence, 18 h; cells stimulated by added recombinant TGF-beta; Potency, µM (highest dose often 46.1 µM), most hits filed as inhibitors; hit rate 3% among 1,600; further: nearly all actives have a fitted effect of over 70% in size
Hits are given with their value; [ ] = dose if it differs, or a comment. The call rests on the fitted dose curve; in most records, active means well fitted curve in the direction sought with a large enough effect; inconclusive means small, poorly fitted or top-dose-only effect, or another doubt; inactive means no such curve, though single readings can be large; an effect the other way counts as inactive or inconclusive.

Results for CCN(CC)S(=O)(=O)c1cccc(NC(=O)CCSc2ccc(Cl)cc2)c1 ?
HepG2 tox-1: inactive; TGFb inhibitor: 10µM; ATXN2 expr inh: inconclusive; ATXN viability: inactive; TGFb CAGA inh: 20.6µM; HepG2 tox-2: inconclusive; TGFb CCL64 inh: 25.9µM; COP TGFb inh: inactive

How did COc1cc(CN2CCc3ccccc3C2)ccc1O do in these assays?
HepG2 tox-1: inactive; TGFb inhibitor: 4.5µM; ATXN viability: 18µM; TGFb CAGA inh: 7.3µM; HepG2 tox-2: 15µM; TGFb CCL64 inh: 2.9µM; COP TGFb inh: inactive

Results for COc1cc(NC(=O)c2cc3ccccc3cc2O)c(OC)cc1Cl ?
HepG2 tox-1: inactive; TGFb inhibitor: 4.5µM; ATXN viability: inactive; TGFb CAGA inh: 7.3µM; HepG2 tox-2: 6.5µM; TGFb CCL64 inh: 5.8µM; COP TGFb inh: inactive

What do the screens show for `CCCc1cc2c(cc1NC(=O)c1ccco1)OCO2`?
HepG2 tox-1: inactive; TGFb inhibitor: inconclusive; ATXN2 expr inh: inactive; ATXN viability: inactive; TGFb CAGA inh: inactive; HepG2 tox-2: inactive; TGFb CCL64 inh: inactive; COP TGFb inh: inactive

How did CCCCCCC[C@@H](C/C=C/CCC(=O)N(C)C/C(=C/Cl)C/C(=C\C(=O)N1CC(OC)=CC1=O)OC)OC do in these assays?
HepG2 tox-1: inactive; TGFb inhibitor: 0.71µM; ATXN2 expr inh: inconclusive; ATXN viability: 22µM; TGFb CAGA inh: 0.73µM; HepG2 tox-2: inconclusive; TGFb CCL64 inh: 7.3µM; COP TGFb inh: inactive

Results for Cc1ccccc1Cn1ccc(NC(=O)c2cnn3c2NC(c2ccccc2)CC3C(F)(F)F)n1 (stereo not drawn) ?
HepG2 tox-1: inactive; TGFb inhibitor: 7.94µM; ATXN2 expr inh: inactive; ATXN viability: inactive; TGFb CAGA inh: inconclusive; HepG2 tox-2: inconclusive; TGFb CCL64 inh: 23.1µM; COP TGFb inh: inactive

How did Cc1ccc(-c2csc(NC(=O)CCNC(=O)c3ccc(Cl)cc3)n2)cc1 do in these assays?
HepG2 tox-1: inactive; TGFb inhibitor: inconclusive; ATXN2 expr inh: inconclusive; ATXN viability: inconclusive; TGFb CAGA inh: inactive; HepG2 tox-2: inactive; TGFb CCL64 inh: inconclusive; COP TGFb inh: inactive

What do the screens show for `COc1ccc(C2CC(c3ccccc3)=NN2C(=O)c2cccs2)cc1` (stereo not drawn)?
HepG2 tox-1: inactive; TGFb inhibitor: inactive; ATXN2 expr inh: inactive; ATXN viability: inactive

What do the screens show for `CCOC(=O)N=Nc1c2ccccc2c2nc3no[nH]c3nc12`?
HepG2 tox-1: 0.794µM; TGFb inhibitor: 0.708µM; ATXN2 expr inh: inconclusive; TGFb CAGA inh: 0.651µM; HepG2 tox-2: 0.731µM; TGFb CCL64 inh: 1.3µM; COP TGFb inh: 0.731µM

How did COCCNc1nc(NCc2cccs2)nc2ccsc12 do in these assays?
HepG2 tox-1: inactive; TGFb inhibitor: 12.6µM; ATXN2 expr inh: inactive; ATXN viability: inactive; TGFb CAGA inh: 6.51µM; HepG2 tox-2: inconclusive; TGFb CCL64 inh: inconclusive; COP TGFb inh: inactive

Results for Cc1noc2ncnc(Oc3cc(Cl)ccc3Cl)c12 ?
HepG2 tox-1: inactive; TGFb inhibitor: inconclusive; ATXN2 expr inh: inactive[11.3 µM]; ATXN viability: inconclusive; TGFb CAGA inh: 18µM; HepG2 tox-2: inconclusive; TGFb CCL64 inh: inconclusive; COP TGFb inh: inactive

Results for COc1ccc(-c2c(-c3ccc4c(c3)OCO4)noc2-c2ccsc2)cn1 ?
HepG2 tox-1: inactive; TGFb inhibitor: inconclusive

How did CCOc1ccc(Nc2nc(-c3c(C)nc4ccccn34)cs2)cc1 do in these assays?
ATXN2 expr inh: inactive

How did COc1ccc(NC(=O)/C=C/c2cc(Br)ccc2OC)cc1 do in these assays?
HepG2 tox-1: inactive; TGFb inhibitor: inactive; ATXN2 expr inh: inactive; ATXN viability: inactive

Results for CC(=O)Nc1ccc(NC(=O)CCc2nc3sc4c(c3c(=O)[nH]2)CCCC4)cc1 ?
HepG2 tox-1: inactive; TGFb inhibitor: inactive; ATXN2 expr inh: inactive; ATXN viability: inactive

How did CCOC(=O)N1CCN(C(=O)COc2cccc3c2CCN(Cc2cccc(C)c2)C3=O)CC1 do in these assays?
HepG2 tox-1: inactive; TGFb inhibitor: inconclusive; ATXN2 expr inh: inactive; ATXN viability: inactive; TGFb CAGA inh: inconclusive; HepG2 tox-2: inactive; TGFb CCL64 inh: inconclusive; COP TGFb inh: inactive

What do the screens show for `COc1ccc2c(c1)CCc1cnc(-n3ncc(C(=O)NCc4cc(C)no4)c3C3CC3)nc1-2`?
ATXN viability: inactive

How did Cc1cc(C)c(-c2csc(NC(=O)C3=NN(c4ccccc4)C(=O)CC3)n2)c(C)c1 do in these assays?
HepG2 tox-1: inactive; TGFb inhibitor: inconclusive; ATXN viability: inconclusive; TGFb CAGA inh: 6.51µM; HepG2 tox-2: inactive; TGFb CCL64 inh: inactive; COP TGFb inh: inactive

How did Clc1ccc2c(Cl)cc[n+](CCC3CCCCC3)c2c1 do in these assays?
HepG2 tox-1: inactive; TGFb inhibitor: inactive

How did CCN1C(=O)S/C(=C/c2ccsc2)C1=O do in these assays?
HepG2 tox-1: inactive; TGFb inhibitor: inactive; ATXN2 expr inh: inactive; ATXN viability: inactive

Results for O=C1CCCN1CCCNc1nc(NCc2cccs2)nc2ccsc12 ?
HepG2 tox-1: inactive; TGFb inhibitor: 10µM; ATXN2 expr inh: inactive; ATXN viability: inconclusive; TGFb CAGA inh: 6.51µM; HepG2 tox-2: inconclusive; TGFb CCL64 inh: inconclusive; COP TGFb inh: inactive

How did O=C(Nn1c(SCc2ccc(F)cc2)nc2ccsc2c1=O)c1ccccc1 do in these assays?
HepG2 tox-1: inactive; TGFb inhibitor: 11µM; ATXN2 expr inh: inactive; ATXN viability: inactive; TGFb CAGA inh: 16µM; HepG2 tox-2: inconclusive; TGFb CCL64 inh: inconclusive; COP TGFb inh: inactive

Results for Cc1ccc(C)c(NS(=O)(=O)c2cc(C(=O)NCCSC3CCCCC3)ccc2C)c1 ?
HepG2 tox-1: inactive; TGFb inhibitor: inconclusive; ATXN2 expr inh: inconclusive; ATXN viability: inconclusive

What do the screens show for `O=C1[C@H](Cc2ccccc2)NC/C=C\C[C@@H](c2ccco2)N1Cc1ccccc1`?
HepG2 tox-1: inactive; TGFb inhibitor: inconclusive

Results for CC(NC(=O)COC(=O)C1CCN(c2ccc(C(F)(F)F)cn2)CC1)c1ccc(F)cc1 (stereo not drawn) ?
HepG2 tox-1: inactive; TGFb inhibitor: inactive; ATXN viability: inactive
